# Assay outcomes as filed in PubChem.
# Rows were chosen to be rich in hits. Some 19% of all compounds tested hit in one or more screens of this group.
# KB-3-1 tox = KB-3-1 parental cell cytotoxicity | hit rate 1.4% among 400,000 | Potency, µM (highest dose often 46.1 µM), hits mostly cytotoxic | KB-3-1 viability, CellTiter-Glo ATP luminescence, 72 h; also: nearly all actives have a fitted effect of over 60% in size
#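 Screening of KB-3-1 cells (DMEM, 10% FBS, phenol-red free) ran from lowest to highest compound concentration; after 72 h at 37 °C viability was read luminescently and curves fitted.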
# KB-V1 cytotox = kills drug-selected multidrug resistant KB-V1 cells | KB-V1 MDR cells viability, CellTiter-Glo, 72 h | Potency, µM (highest dose often 46.1 µM), actives largely listed as cytotoxic | hit rate 3.4% among 400,000; also: nearly all actives have a fitted effect of over 60% in size
#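 Cytotoxicity via CellTiter-Glo luminescence after 72 h compound exposure at 37 degrees C. Cells: drug-selected KB-V1 line, DMEM phenol-red free plus 10% FBS. Compounds tested at multiple concentrations; normalized data fitted to concentration-effect curves.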
# HT1080 IDH1KD tx = HT-1080 IDH1 knockdown cell toxicity (counter line); HT-1080 IDH1 knockdown viability, ATP luminescence, 48 h; AID 686971; Potency, µM (titrated, usually from 46.1 µM), most hits filed as cytotoxic; hit rate 2% among 360,000
#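 In this qHTS, HT-1080 cells depleted of IDH1 are exposed for 48 h at 37 °C to compound titrations. Toxicity is scored from CellTiter-Glo luminescence, with DMSO as full viability and medium alone as none.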
# TDP1 cell noCPT = qHTS for Inhibitors of human tyrosyl-DNA phosphodiesterase 1 (TDP1): qHTS in cells in absence of CPT | DT40 Tdp1-/- hTDP1 cells, no CPT, ATP luminescence, 48 h | Potency, µM (top dose mostly 46.2 µM), hits mostly inhibitors | hit rate 15% among 420,000 | AID 686978, 2013; also: nearly all actives have a fitted effect of over 55% in size
#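 No-CPT arm: Tdp1-/-;hTDP1 DT40 cells (400/well) plus compounds, incubated ≥48 hr at 37 °C. Readout CellTiter-Glo luminescence.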
# DT40 TDP1 CPT = DT40-hTDP1 cell growth loss with CPT; chicken DT40 Tdp1-/-;hTDP1 cells + 20 nM CPT, ATP luminescence, 48 h; Potency, µM (titrated, usually from 46.2 µM), hits mostly inhibitors; hit rate 12% among 420,000; AID 686979; also: nearly all actives have a fitted effect of over 55% in size
#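 Cell growth measured by CellTiter-Glo luminescence after a minimum 48 h, 37 C compound exposure with 20 nM CPT in Tdp1-knockout DT40 cells stably expressing hTDP1, seeded 400/well; qHTS titration format.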
# HT1080NT lethal = kills 2HG-producing HT-1080-NT fibrosarcoma cells; HT-1080-NT fibrosarcoma viability, CellTiter-Glo ATP luminescence, 48 h; Potency, µM (series often up to 46.1 µM), hits mostly cytotoxic; hit rate 1.6% among 360,000;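 also: NT is the 2HG producing partner of a matched IDH1 knockdown line; nearly all actives have a fitted effect of over 55% in size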
#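 Toxicity toward the 2HG-producing NT line was scored as %Activity, normalised to DMSO and no-cell wells, from CellTiter-Glo luminescence after 48 hours' treatment.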
# A number is an active result; . = inactive; ? = inconclusive; / = no result given; ! = a repeat was not active; [ ] = another dose, or the depositor's remark. Calls follow the shape of the dose curve; as a rule, active = well fitted curve in the direction sought with a large enough effect; inconclusive = small, poorly fitted or top-dose-only effect, or another doubt; inactive = no such curve, though single readings can be large; an effect the other way counts as inactive or inconclusive.
SMILES,KB-3-1 tox,KB-V1 cytotox,HT1080 IDH1KD tx,TDP1 cell noCPT,DT40 TDP1 CPT,HT1080NT lethal
NS(=O)(=O)c1ccc(CCNCc2cc(Br)ccc2OCc2ccccc2)cc1,.,?,.,12µM,15µM,.
Cc1[nH]c2ccccc2c1C=NNC(=O)c1cc(-c2cccnc2)nc2ccccc12,.,.,.,7.3µM,13µM,.
CCC(CC)C(=O)Nc1ccc(Cl)c(Cl)c1,.,?,.,13µM,.,.
CN1C(C(=O)Nc2ccccn2)C(=O)c2sc(Cl)cc2S1(=O)=O (configuration not stated),/,/,/,.,.,/
Cc1ccc(C2=NN(C(=O)c3ccccc3F)C(c3ccccc3F)C2)cc1 (configuration not stated),?,?,13µM,20.6µM,20.6µM,13µM
CCOC(=O)C1CCCN(C(=S)Nc2ccc(Nc3ccccc3)cc2)C1 (configuration not stated),.,.,.,23µM,?,.
COCCCNc1ccn2nc(-c3ccccc3)cc2n1,.,.,.,.,.,.
COc1ccc(C(=O)NNC(=O)C(=O)Nc2ccc(C)c(Cl)c2)cc1,.,.,.,?,23.1µM,.
CC(C)c1ccc(NC(=O)CSC2=Nc3ccccc3C3=NC(CC(=O)NCc4ccco4)C(=O)N23)cc1 (configuration not stated),.,.,/,?,?,/
CCCCOC(=O)c1ccc(NC(=S)NC(=O)c2c(Cl)cnn2C)cc1,.,.,.,16.4µM,23.1µM,.
Cc1cccc(-c2cc(NC(=O)C(C)(C)C)n(-c3ccccc3)n2)c1,.,.,/,?,.,/
COc1cc(C(=O)N2CCN(Cc3ccccc3C(F)(F)F)CC2)cc(OC)c1OC,.,14.6µM,.,?,?,.
CC(C)(C)c1ccc(C(=O)CCCN2CCC(OC(c3ccccc3)c3ccccc3)CC2)cc1,/,/,/,6µM,12µM,/
CC(=O)N1CCCC1c1nc2ccccc2n1Cc1ccccc1 (configuration not stated),.,.,/,.,.,/
O=C(NCCN1CCN(C(=O)c2ccc(F)cc2)CC1)c1ccc(F)cc1,.,.,.,.,.,.
CN(C)c1ccc(CNC(=O)C2CCN(c3nnc(-n4cccc4)s3)CC2)cc1,.,.,/,?,.,/
CC12CCC(c3c1nc1ccccc1[n+]3[O-])C2(C)C (configuration not stated),.,.,.,18µM,?,.
C=C[C@@]1(C)CC(=O)[C@@]2(O)[C@@]3(C)[C@@H](O)CCC(C)(C)[C@@H]3[C@H](O)[C@H](OC(C)=O)[C@@]2(C)O1,/,/,/,?,.,/
CC(=O)n1cc(Nc2ccc([N+](=O)[O-])cc2)c2ccccc21,.,?,.,?,?,.
CCCn1c(SCC(=O)Nc2cccc(C)n2)nc2c1c(=O)n(C)c(=O)n2C,.,?,.,?,18.4µM,.
CCOC(=O)C(C)Oc1cccc2c(=O)n(CC(=O)NCc3ccc4c(c3)OCO4)ccc12 (configuration not stated),6.51µM,7.31µM,?,2.31µM,2.59µM,?
COc1ccc(C(=O)NC(C)c2nnc(SCC(=O)NC3CCCC3)n2C)cc1 (configuration not stated),.,.,.,.,.,.
O=C(Cc1ccccc1)NC(NCCc1ccccc1)C(Cl)(Cl)Cl (configuration not stated),.,.,.,?,.,.
CCOc1ccc(NC(=O)c2c(NCc3cccnc3)sc3c2CCCC3)cc1,.,.,/,?,?,/
CC[n+]1c(C)cc2c(sc3ccccc32)c1C,2.59µM,.,?,2.91µM,11.6µM,5.17µM
SMILES,KB-3-1 tox,KB-V1 cytotox,HT1080 IDH1KD tx,TDP1 cell noCPT,DT40 TDP1 CPT,HT1080NT lethal
COc1ccccc1C(=O)NCC(=O)OCC(=O)c1cccc2ccccc12,.,.,.,?,?,.
Cc1ccc2c(c1)nnn2C1CCN(CC(=O)N2CCN(c3ccc(F)cc3)CC2)CC1,.,.,.,26µM,16µM,.
CC(C)n1ncc2c(C(=O)Nc3ccc(S(C)(=O)=O)cc3)cc(C3CC3)nc21,.,.,.,?,?,.
O=C(NCc1ccccc1)C(=O)NCC(c1cccs1)S(=O)(=O)c1cccs1 (configuration not stated),.,.,/,.,.,/
Cc1ccc(S(=O)(=O)N2CCCC(C(=O)NCCc3ccc(Cl)cc3)C2)cc1 (configuration not stated),.,.,.,?,?,.
Cc1cc(C)nc(SCc2ccc(C(=O)N/N=C/C3CCCCC3)cc2)n1,.,.,.,.,.,.
Cc1ccccc1N1CCN(C2CCCN(C(=O)CCC(F)(F)F)C2)CC1 (configuration not stated),.,.,.,?,?,.
CS(=O)(=O)c1ccc(C(=O)Nc2cccc(-c3nc4ccccc4[nH]3)c2)cc1,.,?,.,26µM,?,.
COc1ccc(-c2oc3cc(O)c(OC)c(O)c3c(=O)c2OC)cc1O,0.82µM,0.65µM,0.58µM,0.92µM,0.92µM,0.41µM
COc1cc(OC)cc(C(=O)NC(=S)NNC(=O)c2cnccn2)c1,?,?,?,5.17µM,5.8µM,.
O=C(CSc1nc2ccccc2[nH]1)N1CCN(S(=O)(=O)c2ccc(Cl)cc2)CC1,.,.,.,?,.,.
CC1=CC2C(C3C=CC2(C)C(=O)C3(C)O)C(C)(O)C1=O (configuration not stated),/,/,.,.,.,.
COC(=O)/C=C1\OCc2ccccc21,.,.,.,.,.,.
Cc1cc2nc(N3C(=O)CNC3=S)sc2cc1C,?,16µM,.,5.8µM,?,.
CCOC(=O)c1ccc(NC(=O)C(=O)NCc2ccco2)cc1,.,.,.,.,.,.
CCOc1ccc(S(=O)(=O)N(CC)CC(=O)NC2CC2)cc1,.,.,.,.,.,.
COc1ccc(C2CC(C(F)(F)F)n3nc(C(=O)NCc4cn(C)nc4C)c(Cl)c3N2)cc1 (configuration not stated),.,?,.,10.3µM,13µM,.
CCN(c1ncnc2c1cnn2-c1cc(Cl)ccc1C)C1CCCCC1,?,.,/,14.6µM,14.6µM,/
COc1ccc(CCN2CC(C(=O)N(C)C3CCOCC3)CCC2=O)cc1 (configuration not stated),.,.,.,.,.,.
O=C(Nc1ccc(Cl)cc1)OCCn1nnnc1C(c1ccccc1Cl)N1CCOCC1 (configuration not stated),.,?,?,18µM,26µM,.
CC1CCc2cc(F)ccc2N1C(=O)CSc1nnc2c(n1)[nH]c1ccccc12 (configuration not stated),.,16µM,?,?,?,.
COCCn1cnc2c(c1=O)c1nc3ccccc3nc1n2/N=C/c1cccc(OC)c1,.,?,.,12µM,13µM,.
O=C1c2ccccc2C(c2nnnn2Cc2ccccc2)N1CCCN1CCOCC1 (configuration not stated),.,.,.,.,.,.
